Measurements taken from PubChem BioAssay (NCI).
This is part of a sample that, as a whole, favours compounds with a hit. Of some 83,000 tested, about 20% had one in any assay.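 Assay: single dose, 48 h. Readout: percent growth (0 = no net growth; negative = cell death). Active: <10.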 Values without a mark were called inactive. Active and inactive are the calls of the source.

How the values were obtained:
Assay in all cases: NCI-60 one-dose screen, 48 h (100 = growth as untreated, 0 = no growth, -100 = all killed)
Details in all cases: 10 µM unless noted
[1] = system: NCI-H23 lung
[2] = system: NCI-H226 lung
[3] = system: NCI-H322M lung
[4] = system: HOP-62 NSCLC
[5] = system: NCI-H460 lung
[6] = system: HOP-92 NSCLC
[7] = system: NCI-H522 lung
[8] = system: A549/ATCC NSCLC
[9] = system: 786-0 renal
[10] = system: COLO 205 colon
[11] = system: DU-145 prostate
[12] = system: K-562 leukemia
[13] = system: MALME-3M melanoma
[14] = system: MDA-MB-231 breast
[15] = system: SF-268 CNS
[16] = system: SF-295 CNS
[17] = system: SF-539 CNS
[18] = system: UACC-257 melanoma
[19] = system: M14 melanoma
[20] = system: RXF 393 renal

Structure (SMILES) | growth [1] | growth [2] | growth [3] | growth [4] | growth [5] | growth [6] | growth [7] | growth [8] | growth [9] | growth [10] | growth [11] | growth [12] | growth [13] | growth [14] | growth [15] | growth [16] | growth [17] | growth [18] | growth [19] | growth [20] [%]
Clc1ccc2nnnn2n1 | 54.4% | 66.6% | 85.2% | 55.7% | 20.7% | -3.54% (active) | 13.2% | 77.3% | 23% | -77.3% (active) | 3.28% (active) | -11.3% (active) | 66.2% | 36.8% | 25% | 67.7% | 47% | 41.1% | 37.7% | 
CCCCCCCC(=O)OCC(=O)[C@]1(O)Cc2c(O)c3c(c(O)c2[C@@H](OC2CC(N)C(O)C(C)O2)C1)C(=O)c1c(OC)cccc1C3=O (stereo partly drawn) | -76.2% (active) | -65.9% (active) | -72.8% (active) | -63.1% (active) | -92.9% (active) | -73.5% (active) | -63.2% (active) | -97.6% (active) | -82.9% (active) | -85.7% (active) | -100% (active) | -86.7% (active) | -70.7% (active) | -72.4% (active) | -82.1% (active) | -68.1% (active) | -79.9% (active) | -98.2% (active) | -69.8% (active) | 
COc1cc(C=C2c3ccccc3C(=O)c3ccccc32)ccc1OCCCCOc1cc2c(cc1OC)C(=O)N1CCCC1C=N2 (stereo not drawn) | -52.7% (active) | -66.4% (active) | 13.3% | -62.5% (active) | -77% (active) | -59.4% (active) | -53.1% (active) | -37.8% (active) | -100% (active) | -93.9% (active) | -92.7% (active) | -15.4% (active) | -28.8% (active) | -23.7% (active) | -59.9% (active) | -42.2% (active) | -70.9% (active) | -73.3% (active) | -66.7% (active) | 
COC(=O)CC12CC(NC(=O)c3csc([C@@H](C[C@H](C(C)C)N(C)C(=O)[C@@H](NC(=O)[C@H]4CCCCN4C)C(C)C)OC(C)=O)n3)(C1)C2 | 21.3% | 23.1% | 43% | 6.8% (active) | 7.76% (active) | 35.7% | 10.8% | 18% | 12% | -54.7% (active) | 14% | 9.94% (active) | 51% | 6.67% (active) | 26.1% | -7.27% (active) | -12.8% (active) |  | 7% (active) | 
CC1(C)N=C(N)N=C(N)N1c1cccc(CCCCc2ccc(Cl)c(S(=O)(=O)F)c2)c1 | 28.4% | 57.1% | 54.9% | 33.6% | 21.4% | 41.3% | -9.62% (active) | 10.6% | 5.96% (active) | 72.7% | 47.5% | 16.4% | 56% | 69.8% | 35.9% | 39% | 19.9% | 33.6% | 39% | 
COC(=O)[C@@H](C)C[C@H](Cc1cn(C)c2ccccc12)NC(=O)c1csc([C@@H](C[C@H](C(C)C)N(C)C(=O)[C@@H](NC(=O)[C@H]2CCCCN2C)C(C)C)OC(C)=O)n1 | 31.9% | 18% | 37.8% | 7.44% (active) | 7.12% (active) | 25.7% | -7.69% (active) | 15.3% | 6.49% (active) | -58.9% (active) | 12.4% | 6.65% (active) | 50.4% | 5.09% (active) | 16.6% | -0.0499% (active) | -8.57% (active) |  |  | 
CCOC(=O)c1c(C)n(Cc2ccccc2)c2cc(CN(C)C)c(O)cc12 | 57.2% | 91.3% | 41.8% | 47.9% | 53.4% | 8.81% (active) | 77.9% | 79.5% | 57.8% | 58% | 79.9% | 29.3% | 103% |  | 82.9% | 43.6% | 57.8% | 81.8% | 81.3% | 66.9
O=Cc1cn(Cc2ccc(Cl)cc2)c2ccccc12 | 84.9% | -26.9% (active) | 82.5% | 76.9% | 5.05% (active) | 76.4% | 93.4% | 64.8% | 94.1% | 22% | 95.5% | 40.5% | 96.5% | 96.1% | 89.6% | 46% | 87.4% | 21.8% | 83.8% | 
C=C1[C@@H](C)[C@H]2[C@H](Cc3ccccc3)NC(=O)[C@]23[C@@H](O)/C=C/[C@@](C)(O)C(=O)[C@@H](C)C/C=C/[C@H]3[C@@H]1O | 68.2% | 50.4% | 92.2% | 5.91% (active) | 69.3% | -9.38% (active) | 28% | 37.7% | 20.1% | -17.8% (active) | 82.9% | 52% | 62.5% | 32.9% | 24.5% | 39.2% | 21.9% |  | 68.8% | 
CC[C@H](C)[C@H](NC(=O)[C@H]1CCCCN1C)C(=O)N(C)[C@H](CCc1nc(C(=O)N[C@@H](Cc2ccccc2)C[C@H](C)C(=O)OC)cs1)C(C)C | 31% | 28.6% | 40.9% | 14.3% | 6.43% (active) | 12.9% | -14.6% (active) | 17% | 7.3% (active) | -64.1% (active) | 6.52% (active) | 9.7% (active) | 65.4% | 11.8% | 19.6% | 7.05% (active) | 0.775% (active) |  | -15.3% (active) | 
ClCCN(CCCl)c1nc(Cl)c(C2CC(c3ccccc3)=NN2c2cc(Cl)cc(Cl)c2)s1 (stereo not drawn) | 99.7% | 99.6% | 97.8% | 111% | 99.3% | 113% | 97.6% | 94.7% | 100% | 121% | 107% | 99.1% | 103% | 98.7% | 96.7% | 107% | 101% | 95.9% | 108% | 
COC(=O)C12CC(NC(=O)c3csc([C@@H](C[C@H](C(C)C)N(C)C(=O)[C@@H](NC(=O)[C@H]4CCCCN4C)C(C)C)OC(C)=O)n3)(C1)C2 | 23.9% | 10.6% | 41.9% | 6.07% (active) | 5.4% (active) | 52.8% | -23.6% (active) | 16.6% | 18.2% | -60.1% (active) | 16.6% | 12% | 54.4% | 11.9% | 22.9% | -11.2% (active) | -29.9% (active) |  | 2.68% (active) | 
O=C1C=C(N2C3C4CCC(C4)C32)C(=O)C=C1c1ccccc1 (stereo not drawn) | 106% | 107% | 107% | 108% | 90.2% | 96.9% | 51% | 94.9% | 102% | 115% | 105% | 32.9% | 55.4% | 76.6% | 89.6% |  | 96.5% | 73.1% | 111% | 
O=C(O)C(O)C(O)C1[O][Sb]([c]2ccc([N+](=O)[O-])cc2)[O]C1CO (stereo not drawn) | 101% | 93.4% | 102% | 110% | 100% | 102% | 94.6% | 94.4% | 104% | 115% | 116% | 99.6% | 116% | 99.3% | 106% | 101% | 102% | 95.7% | 106% | 
CC(=O)[O][Hg][c]1c(N)c(C)cc(C)c1F | 48.6% | 90.2% | 85.1% | 59.5% | 43.8% | 12.1% | -42.2% (active) | 84.7% | -31.7% (active) | -16.6% (active) | 36.3% | 5.95% (active) | -72.4% (active) | 7.24% (active) | -15.5% (active) | 73% | 28.3% | 31% | 5.84% (active) | 
